The whole screen tested about 340,000 compounds, of which about 2,100 (0.62%) were called active.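 The calls were made as follows: active = first-screen hits whose inhibition reached a set limit at any dose in the follow-up dose series; inconclusive = inhibition above the set first-screen limit but never retested; inactive = the rest.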 A selection follows. Entries with a potency or affinity are not part of this list.
These compounds were tested against Rac GTPase-activating protein 1 (Homo sapiens) (UniProt Q9H0H5) (assay: MgcRacGAP GTPase-activating activity inhibitors, confirmation, biochemical, ADP Hunter fluorescence, primary and confirmatory (AID 624330;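 also: fluorescence reports GDP produced by GAP-driven GTP hydrolysis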)). Conditions: MgcRacGAP-stimulated Rac1 GTP hydrolysis, at 30 µM, active compounds read high, GST-tagged Rac1 F28L mutant substrate.
Sequence of Rac GTPase-activating protein 1 (Homo sapiens) (Q9H0H5 whole entry, looked up): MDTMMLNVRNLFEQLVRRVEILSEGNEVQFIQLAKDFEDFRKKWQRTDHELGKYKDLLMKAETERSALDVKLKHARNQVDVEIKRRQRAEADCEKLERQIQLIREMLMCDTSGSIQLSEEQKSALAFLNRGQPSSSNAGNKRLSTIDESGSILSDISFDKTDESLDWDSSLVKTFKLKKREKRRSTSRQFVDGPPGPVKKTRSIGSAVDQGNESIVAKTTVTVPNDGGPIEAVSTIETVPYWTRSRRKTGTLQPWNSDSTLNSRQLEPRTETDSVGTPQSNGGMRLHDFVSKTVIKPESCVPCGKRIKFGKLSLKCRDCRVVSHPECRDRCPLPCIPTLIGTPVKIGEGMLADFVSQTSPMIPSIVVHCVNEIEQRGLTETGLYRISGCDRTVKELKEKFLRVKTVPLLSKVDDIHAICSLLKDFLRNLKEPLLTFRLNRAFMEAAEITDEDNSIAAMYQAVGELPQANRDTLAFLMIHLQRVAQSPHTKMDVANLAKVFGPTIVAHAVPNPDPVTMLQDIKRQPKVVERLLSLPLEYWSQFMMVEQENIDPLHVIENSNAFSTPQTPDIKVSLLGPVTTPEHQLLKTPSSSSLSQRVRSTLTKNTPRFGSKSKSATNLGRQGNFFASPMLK

inhibition, inactive:
COc1cc([N+](=O)[O-])ccc1N 0.84%
Cc1cc([N+](=O)[O-])ccc1N -7.8%
Cc1cc(Cc2ccc(N)c(C)c2)ccc1N 4.21%
Cc1ccc2c(N)c(C)ccc2c1 12.7%
COc1cc(NC(N)=S)c(OC)cc1Cl 10.5%
Cc1ccc(C)c(N)c1 6.49%
COc1cc(Br)c(Br)cc1N -1.7%
COc1ccc(-c2nnc(N)s2)cc1OC 5.29%
O=C(CSc1nccc(=O)[nH]1)NN(c1ccccc1)c1ccccc1 11.2%
O=C(NCC(c1ccco1)N1CCN(c2ccccc2)CC1)C(=O)NC1CCCC1 (centres undefined) 4.87%
CCCCCN(C(=O)CCC(=O)OCc1cccc(C)c1)c1c(N)n(CCCC)c(=O)[nH]c1=O 5.1%
O=C(CSc1nnc(COc2ccccc2)n1-c1ccccc1)c1cccs1 15.1%
CCOC(=O)c1nc(C)nc(Sc2n[nH]c(-c3ccccc3)n2)c1C 9.53%
C/C(=N/OCC(=O)Nc1ccccc1)c1cccs1 6.14%
CCCCc1ccc(NC(=O)CN(C)CC(=O)Nc2ccccc2Cl)cc1 11.5%
O=c1cc(-c2ccc(Cl)c(Cl)c2)[nH][nH]1 8.61%
CCCCC(=O)N1C/C=C\C(c2ccc(OC)cc2)N(Cc2ccc(F)cc2)C(=O)C1 (centres undefined) 8.3%
O=C(O)c1ccc(/C=N/Nc2ccc(C(F)(F)F)cn2)cc1 13.8%
FC(F)(F)c1ccc(N/N=C/c2cccnc2)nc1 4.55%
COc1cc(/C=N/Nc2ccc(C(F)(F)F)cn2)cc(OC)c1O 13%
O=[N+]([O-])c1ccc(NN=Cc2ccc(O)cc2O)nc1 24.6%
Cc1ncc(CO)c(/C=N/Nc2ccc(C(F)(F)F)cn2)c1O 61.5%
COc1ccc(/C=N/Nc2ncc(C(F)(F)F)cc2Cl)cc1OC -7.93%
Cc1cccc(C(CC(=O)O)NC(=O)C(F)(F)F)c1 (centres undefined) 2.11%
C=CCN(CC=C)CCCOc1ccc(C)cc1OC 14.4%
Cc1ccc(NS(=O)(=O)c2ccc3c(c2)NC(=O)C(C)C(=O)N3)cc1C (centres undefined) -6.55%
CCC(Oc1ccccc1C)C(=O)N1CCCN(C)CC1 (centres undefined) 3.47%
COc1cc(-c2nc3cnccn3c2Nc2ccc3c(c2)OCCO3)ccc1O 15.7%
COc1cc(-c2nc3cccc(C)n3c2NCC2CCCO2)ccc1O (centres undefined) -43.9%
Cc1ccc2nc(-c3ccccc3O)c(Nc3ccc4c(c3)OCCO4)n2c1 11.2%
COc1ccc(OC)c(/C=N/c2c(-c3ccc(O)c(OC)c3)nc3ccccn23)c1 4.63%
COc1cc(-c2nc3cnccn3c2NC(C)(C)CC(C)(C)C)ccc1O 17%
Cc1cccc(C)c1Nc1c(-c2ccc(N3CCOCC3)cc2)nc2cnccn12 13.6%
CCOc1cc(-c2nc3ccccn3c2NCC2CCCO2)ccc1O (centres undefined) -4.32%
COc1cc(-c2nc3ccccn3c2/N=C/c2cccc(OC)c2O)ccc1O 10.6%
O=C1CC2(CCCC2)C(=O)N1c1ccc(S(=O)(=O)NCC2CC2)cc1Cl 5.71%
COc1ccc(OCc2nnc(SC3CCOC3=O)n2-c2ccccc2)cc1 (centres undefined) 11.2%
c1nnc(-c2ccc3c(c2)OCO3)o1 12.3%
CC(C)(C)C(=O)NCc1ccc(C(=O)CSc2nnc(C3CC3)n2C2CC2)s1 8.51%
C[C@]12C(=O)N(c3cccc(Cl)c3)C(=O)N1[C@@H]1c3ccccc3OC[C@@H]1[C@H]2c1ccccc1 6.88%
CCOC(=O)Cc1csc(SCC(=O)NC2CCS(=O)(=O)C2)n1 (centres undefined) 0.45%
Cc1cc(-c2ccc(Cl)cc2)n2nc(N)nc2n1 8.73%
COc1ccc(C/C(N)=N/OC(C)=O)cc1OC 7.14%
COc1cc(-c2nc3cnccn3c2Nc2ccc(C(C)C)cc2)ccc1O 21.9%
COc1cc(-c2nc3cnccn3c2Nc2ccccc2)ccc1O 30.3%
CCOC(=O)C(C)Sc1nc(-c2ccccc2)nc2ccccc12 (centres undefined) -2.03%
ON=C1CCCC2CCCCC12 (centres undefined) -2.9%
CC(C)CNC(=O)CC(c1ccccc1)c1c(O)ccc2ccccc12 (centres undefined) 10.5%
CC(C)CC(=O)NC(c1ccccc1)c1c(O)ccc2ccccc12 (centres undefined) 7.84%
CN(Cc1ccccc1F)C(=O)CN1c2cccc3cccc(c23)S1(=O)=O 6.24%
COc1cccc(CNC(=O)CCS(=O)(=O)c2ccc3c(c2)NC(=O)CO3)c1 12.4%
CCCn1c(SCC(=O)NNC(=O)c2ccccc2)nnc1-c1cccnc1 12.3%
O=C(NCCO)c1cc2ccccc2c(=O)s1 6.83%
COc1ccc2cc(C(=O)Nc3ccc(F)cc3)sc(=O)c2c1OC 0.7%
O=C(Nc1ccccc1)c1cc2ccccc2c(=O)s1 -4.83%
COc1ccc2cc(C(=O)Nc3ccc(Cl)cc3)sc(=O)c2c1OC 7.43%
CCN1C(=O)[C@H]2[C@H]3CN=C(SCc4ccc(C(=O)OC)cc4)N3[C@@](Cc3ccccc3)(C(=O)OC)[C@H]2C1=O 11.1%
COC(=O)C(Cc1c[nH]c2ccccc12)NC(=O)c1cccc(S(=O)(=O)N2CCCCC2)c1 (centres undefined) 2.63%
CCOC(=O)c1ccc(NC(=O)C(=O)NCC2(c3ccc(OC)cc3)CCOCC2)cc1 15.5%
CC(C(=O)Nc1ccc(Cl)cc1)N1C(=O)NC2(CCCC2)C1=O (centres undefined) 3.21%
CCN(CC(=O)NCc1ccc(F)cc1)C(=O)CN1CCN(c2cc(Cl)ccc2C)CC1 4.22%
Oc1ccc(N=Nc2cccc(Cl)c2)cc1C=Nc1ccc(N2CCOCC2)cc1 7.02%
CCOc1ccc(N=Cc2ccccc2O)cc1 4.12%
CCN(CC)c1ccc(C=Nc2ccc(N(C)C)cc2)c(O)c1 19.7%
Cc1ccc(N=Cc2ccc(O)cc2O)cc1F 2.37%
O=[N+]([O-])c1cc(Br)c(O)c(C=Nc2ccc(N3CCOCC3)cc2)c1 54.6%
Cc1cc(O)c(C=Nc2ccc(N3CCOCC3)cc2)c(C)c1Cl 24.8%
COc1ccc(N=Cc2ccccc2O)cc1 7.18%
Cn1c(O)c(C=Nc2ccc(N3CCOCC3)cc2)c(=O)n(C)c1=S 10.4%

— PubChem BioAssay AID624330 (Southern Research Specialized Biocontainment Screening …, 2012)
